Measured values taken from PubChem BioAssay AID1159580 (chemical genetic matrix, 2015).
In all, about 5,500 compounds went through this assay and about 2,000 (36%) were called active. Another 18% or so got no clear call; they are omitted. Rule as the data show it: active = normalized growth mostly below about 0.91 (no sharp cut-off); inconclusive = no clear call, values can overlap the other calls; inactive = mostly above about 0.92. This is one part of the list.

Assay: chemical genetic growth profiling, strain panel (AID 1159580);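 also: tested at 20 µM; growth read once vehicle control cultures reached saturation at 30 °C; 1 = growth at the plate median or of vehicle wells; lower values mean less growth of the strain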
Conditions: growth OD

Measured: normalized growth

COc1ccc2c(c1)OC1(O)COc3cc(OC)c(OC)cc3C1=C2 (configuration not stated)
active: S. cerevisiae deletion strains, locus YNL307C, strain MCK1, stronger effect = lower value 0.848
inactive: S. cerevisiae deletion strains, locus YJR075W, strain HOC1, stronger effect = lower value 0.956 | S. cerevisiae deletion strains, locus YKL009W, strain mrt4, stronger effect = lower value 0.965 | S. cerevisiae deletion strains, locus YKL068W, stronger effect = lower value 0.99 | S. cerevisiae deletion strains, locus YKL085W, strain MDH1 (second series), stronger effect = lower value 0.98 | S. cerevisiae deletion strains, locus YKL085W, strain MDH1, stronger effect = lower value 0.98 | S. cerevisiae deletion strains, locus YKL160W, strain elf1, stronger effect = lower value 1 | S. cerevisiae deletion strains, locus YKL190W, strain CNB1, stronger effect = lower value 1.01 | S. cerevisiae deletion strains, locus YKR001C, strain vps1, stronger effect = lower value 0.949 | S. cerevisiae deletion strains, locus YKR026C, strain gcn3, stronger effect = lower value 0.974 | S. cerevisiae deletion strains, locus YKR091W, strain srl3, stronger effect = lower value 0.979 | S. cerevisiae deletion strains, locus YLL001W, strain dnm1, stronger effect = lower value 0.944 | S. cerevisiae deletion strains, locus YLL026W, stronger effect = lower value 0.985 | S. cerevisiae deletion strains, locus YLL041C, strain sdh2, stronger effect = lower value 0.987 | S. cerevisiae deletion strains, locus YLR027C, strain aat2, stronger effect = lower value 0.985 | S. cerevisiae deletion strains, locus YLR039C, strain RIC1, stronger effect = lower value 0.974 | S. cerevisiae deletion strains, locus YLR058C, strain SHM2, stronger effect = lower value 1 | S. cerevisiae deletion strains, locus YLR102C, strain apc9, stronger effect = lower value 0.99 | S. cerevisiae deletion strains, locus YLR113W, strain HOG1, stronger effect = lower value 0.939 | S. cerevisiae deletion strains, locus YLR221C, strain rsa3, stronger effect = lower value 0.96 | S. cerevisiae deletion strains, locus YLR258W, strain gsy2, stronger effect = lower value 0.986 | S. cerevisiae deletion strains, locus YLR262C, strain YPT6 (second series), stronger effect = lower value 0.926 | S. cerevisiae deletion strains, locus YLR262C, strain YPT6, stronger effect = lower value 0.961 | S. cerevisiae deletion strains, locus YLR268W, strain sec22, stronger effect = lower value 0.96 | S. cerevisiae deletion strains, locus YLR320W, strain mms22, stronger effect = lower value 0.925 | S. cerevisiae deletion strains, locus YLR330W, strain CHS5, stronger effect = lower value 0.997 | S. cerevisiae deletion strains, locus YLR342W, strain FKS1 (second series), stronger effect = lower value 0.91 | S. cerevisiae deletion strains, locus YLR342W, strain FKS1, stronger effect = lower value 0.976 | S. cerevisiae deletion strains, locus YLR357W, strain rsc2, stronger effect = lower value 0.983 | S. cerevisiae deletion strains, locus YLR370C, strain arc18, stronger effect = lower value 0.985 | S. cerevisiae deletion strains, locus YLR371W, strain rom2, stronger effect = lower value 0.99 | S. cerevisiae deletion strains, locus YLR384C, strain iki3, stronger effect = lower value 0.985 | S. cerevisiae deletion strains, locus YLR418C, strain cdc73, stronger effect = lower value 0.955 | S. cerevisiae deletion strains, locus YML016C, strain PPZ1, stronger effect = lower value 1.01 | S. cerevisiae deletion strains, locus YML032C, strain rad52, stronger effect = lower value 0.957 | S. cerevisiae deletion strains, locus YML120C, strain ndi1, stronger effect = lower value 0.989 | S. cerevisiae deletion strains, locus YML124C, strain tub3, stronger effect = lower value 0.986 | S. cerevisiae deletion strains, locus YMR058W, strain fet3, stronger effect = lower value 0.978 | S. cerevisiae deletion strains, locus YMR078C, strain ctf18, stronger effect = lower value 0.98 | S. cerevisiae deletion strains, locus YMR125W, strain sto1, stronger effect = lower value 0.985 | S. cerevisiae deletion strains, locus YMR129W, stronger effect = lower value 0.977 | S. cerevisiae deletion strains, locus YMR205C, strain PFK2, stronger effect = lower value 0.954 | S. cerevisiae deletion strains, locus YMR223W, strain ubp8, stronger effect = lower value 0.951 | S. cerevisiae deletion strains, locus YMR231W, strain pep5, stronger effect = lower value 0.983 | S. cerevisiae deletion strains, locus YMR263W, strain SAP30, stronger effect = lower value 1.01 | S. cerevisiae deletion strains, locus YMR307W, strain GAS1, stronger effect = lower value 0.984 | S. cerevisiae deletion strains, locus YNL067W, strain RPL9B, stronger effect = lower value 0.998 | S. cerevisiae deletion strains, locus YNL071W, strain lat1, stronger effect = lower value 0.945 | S. cerevisiae deletion strains, locus YNL128W, strain TEP1, stronger effect = lower value 1.02 | S. cerevisiae deletion strains, locus YNL153C, strain GIM3, stronger effect = lower value 1.03 | S. cerevisiae deletion strains, locus YNL183C, strain NPR1, stronger effect = lower value 0.892 | S. cerevisiae deletion strains, locus YNL209W, strain ssb2, stronger effect = lower value 0.993 | S. cerevisiae deletion strains, locus YNL233W, strain BNI4, stronger effect = lower value 0.971 | S. cerevisiae deletion strains, locus YNL248C, strain rpa49, stronger effect = lower value 0.996 | S. cerevisiae deletion strains, locus YNL250W, strain rad50, stronger effect = lower value 0.998 | S. cerevisiae deletion strains, locus YNL271C, strain bni1, stronger effect = lower value 0.98 | S. cerevisiae deletion strains, locus YNL298W, strain CLA4, stronger effect = lower value 0.98 | S. cerevisiae deletion strains, locus YNL322C, strain KRE1 (second series), stronger effect = lower value 0.991 | S. cerevisiae deletion strains, locus YNL322C, strain KRE1, stronger effect = lower value 1 | S. cerevisiae deletion strains, locus YNR049C, strain mso1, stronger effect = lower value 0.992 | S. cerevisiae deletion strains, locus YNR052C, strain pop2, stronger effect = lower value 0.98 | S. cerevisiae deletion strains, locus YOL006C, strain TOP1, stronger effect = lower value 0.945 | S. cerevisiae deletion strains, locus YOL012C, strain htz1 0.969 | S. cerevisiae deletion strains, locus YOL147C, strain pex11, stronger effect = lower value 0.986 | S. cerevisiae deletion strains, locus YOR001W, strain rrp6, stronger effect = lower value 0.915 | S. cerevisiae deletion strains, locus YOR061W, strain CKA2, stronger effect = lower value 1.01 | S. cerevisiae deletion strains, locus YOR069W, strain VPS5, stronger effect = lower value 1.01 | S. cerevisiae deletion strains, locus YOR070C, strain gyp1, stronger effect = lower value 0.985 | S. cerevisiae deletion strains, locus YOR080W, strain dia2, stronger effect = lower value 0.97 | S. cerevisiae deletion strains, locus YOR083W, strain WHI5, stronger effect = lower value 0.982 | S. cerevisiae deletion strains, locus YOR106W, strain vam3, stronger effect = lower value 0.995 | S. cerevisiae deletion strains, locus YOR136W, strain idh2, stronger effect = lower value 0.975 | S. cerevisiae deletion strains, locus YOR144C, strain elg1, stronger effect = lower value 0.987 | S. cerevisiae deletion strains, locus YOR184W, strain ser1, stronger effect = lower value 0.899 | S. cerevisiae deletion strains, locus YOR231W, strain MKK1, stronger effect = lower value 0.92 | S. cerevisiae deletion strains, locus YOR265W, strain rbl2, stronger effect = lower value 0.982 | S. cerevisiae deletion strains, locus YOR270C, strain vph1, stronger effect = lower value 0.904 | S. cerevisiae deletion strains, locus YOR290C, strain snf2, stronger effect = lower value 0.998 | S. cerevisiae deletion strains, locus YOR316C, strain cot1, stronger effect = lower value 0.996 | S. cerevisiae deletion strains, locus YPL051W, strain arl3, stronger effect = lower value 0.949 | S. cerevisiae deletion strains, locus YPL055C, strain LGE1, stronger effect = lower value 1.02 | S. cerevisiae deletion strains, locus YPL078C, strain atp4, stronger effect = lower value 0.999 | S. cerevisiae deletion strains, locus YPL106C, strain sse1, stronger effect = lower value 0.991 | S. cerevisiae deletion strains, locus YPL240C, strain hsp82, stronger effect = lower value 0.988 | S. cerevisiae deletion strains, locus YPL241C, strain CIN2, stronger effect = lower value 1 | S. cerevisiae deletion strains, locus YPL256C, strain CLN2, stronger effect = lower value 0.902 | S. cerevisiae deletion strains, locus YPR119W, strain clb2, stronger effect = lower value 0.983 | S. cerevisiae deletion strains, locus YPR141C, strain kar3, stronger effect = lower value 0.994 | S. cerevisiae deletion strains, locus YPR163C, strain tif3, stronger effect = lower value 0.983 | S. cerevisiae deletion strains, locus YPR167C, strain met16, stronger effect = lower value 0.984 | S. cerevisiae deletion strains, strain wtn01, stronger effect = lower value 0.981 | S. cerevisiae strains, strain wild type, stronger effect = lower value 0.987
